Compound activity as filed in PubChem.
The list is not random: actives were taken first. Their share in the collection is about 3.9%.
TWEAK Fn14 block – blocks TWEAK-Fn14 interaction in a reporter cell assay. TWEAK-stimulated Fn14 reporter cells, luciferase luminescence, 8 h. inhibition, % at 10 µM. 2% of 360,000 active. AID 1159606; in the data active means inhibition above about 50%
TROY signal inh – blocks TROY-dependent signaling in reporter cells; inhibition, % at 10 µM; Q293 LMP1-TROYcd NF-kB luciferase reporter, 4 h; 0.98% of 360,000 active;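 active means compounds whose plate-normalised and pattern-corrected inhibition of the luciferase reporter signal at the single screening dose is 50% or more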
HSP90 refold inh – blocks HSP90-mediated luciferase refolding in reticulocyte lysate | Rabbit reticulocyte lysate, luciferase refolding luminescence, 3 h | inhibition, % at 5.6 µM | 0.91% of 290,000 active;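 active means inhibition above the screen-wide mean plus 3 SD, computed separately per campaign, cut at about 16% in these data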;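 further: 0% = DMSO wells and 100% = 60 µM geldanamycin wells; inhibitors lower the luminescence because luciferase stays unfolded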
TRAIL sens C8 – caspase-8 TRAIL sensitization | NB7+C8 cells + TRAIL, ATPlite viability luminescence | inhibition (viability loss, TRAIL sensitization), % at 10 µM | 1% of 360,000 active;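 active means compounds causing at least 50% loss of cell viability in the single-dose screen, relative to plate controls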
HIF-2a block – blocks HIF-2a reporter activity. 786-0 RCC cells HIF-2a reporter, luciferase luminescence, overnight. inhibition, % at 18.8 µM. 0.72% of 360,000 active. AID 624352;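 active means inhibition of the luminescence signal of 40% or more relative to plate controls, in a single-dose primary screen at 18.75 µM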
aSyn 5UTR inh – MLPCN primary screen, SNCA 5' untranslated region | alpha-synuclein 5'UTR reporter, inhibitor activity | inhibition, % (tested at 7.5 µM) | 0.82% of 300,000 active; in the data active means inhibition above about 60%; inconclusive means no clear call, values can overlap the other calls;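 further: H4 neuroglioblastoma cells stably carrying SNCA 5'UTR luciferase fusion; 0% = DMSO wells and 100% = positive control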
Active calls of the source: *; u = inconclusive; x = no result shown.

SMILES	TWEAK Fn14 block	TROY signal inh	HSP90 refold inh	TRAIL sens C8	HIF-2a block	aSyn 5UTR inh
CCCCCCCCCCOC(=O)Cn1c(COc2cccc(C)c2)[n+](C)c2ccccc21	51*	46	9	23	-25	65*
O=C(NC1CCCCC1)C1c2ccccc2OCC(=O)N1Cc1ccccc1 (stereo not drawn)	0	-10	x	1	11	x
CN1CCN(Cc2cc(Cl)c3cccnc3c2OC(=O)c2cccs2)CC1	-3	-2	-2	7	11	-11
COc1ccc(/C(N)=N/OC(=O)c2c(-c3ccccc3Cl)noc2C)cc1OC	-22	4	1	93*	11	37
CCOC(=O)c1ccc(NC(=O)c2nc[nH]c2C(=O)NCCNC(=O)c2[nH]cnc2C(=O)Nc2ccc(C(=O)OCC)cc2)cc1	6	3	x	92*	-14	x
C[C@H](CO)N1C[C@H](C)[C@@H](CN(C)C)Oc2c(NS(=O)(=O)c3cccs3)cccc2C1=O	-5	-1	x	-2	1	x
COc1ccc([C@H]2C[C@H](O)[C@@H](n3cc(COC(=O)c4ccccc4)nn3)CN2C(=O)C2CCCCC2)cc1	1	8	x	12	8	x
Cc1ccc(C(=O)COC(=O)c2cccs2)cc1	43	59*	-4	40	-237	-114
Cc1ccc(-c2nnc(NCc3nc4ccccc4[nH]3)c3ccccc23)cc1S(=O)(=O)N(C)C	55*	52*	-1	22	8	-18
O=C(N/N=C/c1cn(-c2ccccc2)nc1-c1cc2ccccc2o1)c1cccnc1	85*	63*	-4	55*	-173	23
CN(C(=O)c1ccccc1)c1nc2ccccc2s1	41	16	3	72*	-196	-35
CCOC(=O)c1[nH]c(C)c(C(=O)OCC)c1C	-45	-36	-1	8	-120	-4
COc1cc(OC)c(OC)cc1/C=N/n1c(C)nc2ccccc2c1=O	97*	13	-4	30	19	-19
CCOc1ncccc1C(=O)OCC(=O)Nc1ccc(-c2nc3ccc(C)cc3s2)cc1	10	-49	0	75*	-135	24
O=C(Nc1nnc(C2CCCCC2)s1)C1CC(=O)N(c2ccccc2)C1 (stereo not drawn)	-15	-5	-1	-13	-1	-11
CCOC(=O)/C(C#N)=C/c1cc(C)n(-c2ccc(Br)cc2)c1C	x	x	-3	x	x	-39
O=C(CCCCn1ccc(=O)[nH]c1=O)Nc1ccc(O)c(C(=O)O)c1	4	3	x	-4	8	x
CCCN(CCC)S(=O)(=O)c1ccc(C(=O)Nc2nnc(-c3cc(OC)cc(OC)c3)o2)cc1	37	-18	1	-1	14	82*
O=C(CSc1ncnc2c(-c3ccc(Cl)cc3)nsc12)c1ccccc1	40	57*	3	10	-85	-98
O=C(/C=C/c1ccccc1Cl)Nc1ccc2c(c1)C(=O)NC2=O	-31	-43	-3	15	-21	14
CCCCCc1cc(=O)oc2c(C(CCN(CC)CC)c3cc(OC)c(OC)c(OC)c3)c(OC)cc(OC)c12 (stereo not drawn)	-14	5	x	75*	-7	17
CCOc1cc(-c2c(C)c(CC)nc(N)c2C#N)ccc1O	16	18	-2	-2	18	21
Oc1c(N=NC(=S)Nc2ccccc2F)c2ccccc2n1Cc1ccc(Cl)cc1	6	22	-1	7	14	70*
COc1cc(C(=O)N/N=C/c2ccc(OC(=O)c3ccccc3Cl)c(OC)c2)ccc1O	-14	36	-3	19	4	-11
CCCCCCCCCCOC(=O)Cn1c(COc2ccccc2)[n+](C)c2ccccc21	70*	43	14	6	-12	7
SMILES	TWEAK Fn14 block	TROY signal inh	HSP90 refold inh	TRAIL sens C8	HIF-2a block	aSyn 5UTR inh
CCC(c1nnc(SC(C)C(=O)NC2CC2)n1-c1ccc(OC)cc1)N(C)C (stereo not drawn)	9	-4	x	-9	9	x
O=C(/C=C/c1cccc(F)c1)N1CCN(c2ccccn2)CC1	-5	-36	0	-6	-42	9
CCOC(=O)C1=CCN(S(=O)(=O)c2ccc(Cl)cc2)C1c1cccc(C)c1 (stereo not drawn)	13	5	x	-7	5	x
Cc1ccc(N=c2oc3cc(O)ccc3cc2C(N)=O)cc1	61*	34	7	35	-140	-14
CCc1nc2c(OCc3ccccc3)cccn2c1N(C)C(=O)C(C)C	-8	-5	x	-6	12	x
O=S(=O)(CCN1CCCCC1)CCS(=O)(=O)CCN1CCCCC1	10	61*	x	24	-8	x
c1ccc2c(c1)ccn1c(Cc3ccsc3)c(C3CCCCC3)nc21	5	-11	x	14	-28	x
COc1ccccc1C(=O)Nc1ccc(N2CCN(C(C)=O)CC2)cc1	-7	-12	-4	3	-7	-5
Cc1cc(N2CCC(C(=O)NCC3CC3)CC2)nc(-c2ccccc2)n1	78*	6	0	9	15	-3
O=C(C(O)c1ccccc1)N1CCN(S(=O)(=O)c2ccc(F)c(F)c2)CC1 (stereo not drawn)	x	x	x	-4	8	x
N#Cc1c(SCc2ccccc2)nc(N2CCOCC2)c2c1CCCC2	10	-10	3	-10	39	x
COc1cc(-c2cc3nc(NCc4cccc(Cl)c4)ccn3n2)cc(OC)c1OC	65*	42	x	20	-46	x
c1ccc(NCCC2OCC3(CO2)COC(CCNc2ccccc2)OC3)cc1 (stereo not drawn)	20	-1	x	-1	-5	x
C[C@@H]1CN([C@H](C)CO)C(=O)CCCn2nncc2CO[C@H]1CN(C)Cc1ccc2cccnc2c1	6	-4	x	3	7	x
COc1ccccc1C(C)NC(=O)c1ccc(NC(=O)CC2SC(N3CCCC3)=NC2=O)cc1 (stereo not drawn)	-11	8	x	-3	9	x
CCN(CC)c1ccc(/C=N/NC(=O)c2c(-c3ccccc3)noc2C)cc1	18	53*	8	0	1	9
C/C(=N\NC(=S)NC1CCCCC1)c1ccc(Cl)c(Cl)c1	62*	41	3	-6	-74	9
C[C@]12CCC(O)CC1CCC1C2CC[C@]2(C)C(c3cc(C(F)(F)F)n[nH]3)CCC12 (stereo partly drawn)	-36	61*	0	-10	36	-27
Cc1ccc2nc(-c3ccc(NC(=O)CN(c4ccccc4C)S(C)(=O)=O)cc3)sc2c1	53*	-10	-1	43*	-216	-164
C[C@@H]1CN([C@@H](C)CO)C(=O)c2cc(C#CCN(C)C)cnc2O[C@H]1CN(C)Cc1ccc2c(c1)OCO2	0	-4	x	5	-6	x
Cc1ccccc1OCC(=O)O/N=C(\N)Cc1cccs1	-27	-39	-2	-20	-128	-63
NC(=S)n1[nH]c(-c2ccc([N+](=O)[O-])cc2)c(N=Nc2ccccc2[N+](=O)[O-])c1=O	-6	3	3	4	-14	x
CN(C)C(=O)c1ccc(-n2nc(C(F)(F)F)c3c2CCCC3)cc1	59*	x	4	0	17	6
Cc1ccc(Nc2nc(CSc3nnnn3C)cs2)cc1	63*	33	1	51*	-192	-103
CCOC(=O)CC1(CC)Oc2ccccc2N1S(=O)(=O)c1ccc(C)cc1 (stereo not drawn)	x	x	x	-9	6	x
